Only some compounds are listed: those with a hit (about 17% of all), similar ones and a draw of the others.
TDP1 block: qHTS Assay for Inhibitors of Tyrosyl-DNA Phosphodiesterase (TDP1); Tyrosyl-DNA phosphodiesterase 1 (Homo sapiens), Q9NUW8; hit rate 0.28% among 350,000; Potency, µM (highest dose often 130 µM), for inactives: at the top dose activity change, negative = inhibition, usual class: inhibitors; recombinant TDP1, AlphaScreen DNA substrate cleavage; further: on the % scale 0 is the no-effect control and ±100 the full control effect; nearly all actives have a fitted effect of over 40% in size
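Tdp1 1 nM final; 15 min RT w/ cpd; substrate 15 nM, 5 min; beads 10 ug/ml, 10 min; AlphaScreen read. Neg ctrl: no enzyme.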
ClpP mod: qHTS Assay for Activators of ClpP; hit rate 1.9% among 340,000; AID 651965, 2013; purified B. subtilis ClpP, FRET peptide cleavage, 20 min; Potency, µM (doses to about 57.5 µM), without a hit: at the highest dose activity change, negative = active; ATP-dependent Clp protease proteolytic subunit (Bacillus subtilis (strain 168)), P80244; active means well fitted falling curve with a large enough effect; inconclusive means small, poorly fitted or top-dose-only effect; inactive means no such curve, though single readings can be large or run the other way; further: the source files actives as falling curves though it sought activators and does not explain the sign; nearly all actives have a fitted effect of over 65% in size
Target sequence (P80244 whole entry, looked up): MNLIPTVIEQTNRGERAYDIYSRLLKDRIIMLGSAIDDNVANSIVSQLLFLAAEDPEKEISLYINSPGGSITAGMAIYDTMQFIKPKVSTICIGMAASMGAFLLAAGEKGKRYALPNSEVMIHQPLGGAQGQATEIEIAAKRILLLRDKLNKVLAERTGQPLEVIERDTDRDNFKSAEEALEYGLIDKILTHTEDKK
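ClpP 10 microg/mL final, pH 8 Tris/KCl buffer with BSA, glycerol, Tween-20; compound pinned in; FRET-FV substrate; RT 20 min; Ex320/Em430; ΔFRET vs ADEP 5.8 microM, DMSO, no enzyme.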
DT40 TDP1 no CPT: qHTS for Inhibitors of human tyrosyl-DNA phosphodiesterase 1 (TDP1): qHTS in cells in absence of CPT; DT40 Tdp1-/- hTDP1 cells, no CPT, ATP luminescence, 48 h; hit rate 15% among 420,000; Potency, µM (series often up to 46.2 µM), inactives show top-dose activity change, negative = growth inhibition, actives largely listed as inhibitors; further: on the % scale 0 is the no-effect control and ±100 the full control effect; nearly all actives have a fitted effect of over 55% in size
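Compound effects on proliferation are scored in DT40 Tdp1-/-;hTDP1 cells in the absence of CPT. ATP levels (CellTiter-Glo luminescence) are recorded after a ≥48 hr, 37 °C incubation.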
DT40 TDP1 CPT: qHTS for Inhibitors of human tyrosyl-DNA phosphodiesterase 1 (TDP1): qHTS in cells in presence of CPT. chicken DT40 Tdp1-/-;hTDP1 cells + 20 nM CPT, ATP luminescence, 48 h. Potency, µM (highest dose often 46.2 µM), inactives show top-dose activity change, negative = growth inhibition, most hits filed as inhibitors. hit rate 12% among 420,000. AID 686979, 2013; further: on the % scale 0 is the no-effect control and ±100 the full control effect; nearly all actives have a fitted effect of over 55% in size
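Chicken DT40 Tdp1-/- cells complemented with human TDP1, 400 cells/well, exposed to compounds plus 20 nM camptothecin for at least 48 h at 37 C; viability read as ATP content by CellTiter-Glo luminescence.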
Starred values were filed as active, the others as inactive; u = inconclusive; x = no result shown; ! = not confirmed by another sample; [ ] = dose if it differs, or a comment. Unless noted, the call rests on the fitted dose curve; in most records, active means well fitted curve in the direction sought with a large enough effect; inconclusive means small, poorly fitted or top-dose-only effect, or another doubt; inactive means no such curve, though single readings can be large; an effect the other way counts as inactive or inconclusive. Potency means the concentration at half of the fitted maximal effect.

SMILES | TDP1 block | ClpP mod | DT40 TDP1 no CPT | DT40 TDP1 CPT
NC1CCCCC1N (configuration not stated) | 2% | x | x | x
C[C@H]1C2Cc3ccc(O)cc3[C@]1(C)CCN2CC1CC1 | 10%[56.1 µM] | x | x | x
C[N+]1([O-])CCC[C@@H]1c1cccnc1 (some centres not stated) | 7% | x | -19% | 3%
Cc1cc(NC(=O)CCl)no1 | 5% | 1% | 18µM* | 13µM*
COc1ccc(S(=O)(=O)Nc2cc([N+](=O)[O-])ccc2OC)cc1 | -3% | 2% | 21µM* | u
CC1(C(=O)O)C2CCC(O2)C1(C)C(=O)O (configuration not stated) | -14%[56.1 µM] | x | x | x
O=C(CNC(=O)c1ccccc1)NCC(=O)OCC(=O)c1ccc([N+](=O)[O-])cc1 | -1% | x | u | u
CC[C@@]1(O)C(=O)OCc2c1cc1n(c2=O)Cc2cc3c(N)cccc3nc2-1 | u | 5% | 0.13µM* | 0.16µM*
CC(O)CN1CCN(CC(=O)[O-])CCN(CC(=O)[O-])CCN(CC(=O)[O-])CC1.[Gd+3] (configuration not stated) | x | x | -1% | -26%
[O-]c1ccccc1-[n+]1c(-c2ccccc2)cc(-c2ccccc2)cc1-c1ccccc1 | 4% | -7% | 2.1µM* | 2.1µM*
CN1[C@H](CC(=O)c2ccccc2)CCC[C@H]1C[C@H](O)c1ccccc1 | 5% | x | -25% | -2%
Cc1ccccc1-n1nc(C)c2c1NC(=O)CSC2c1ccc(N(C)C)cc1 (configuration not stated) | 0% | 0% | 18µM* | u
CC/C=C\C[C@@H](/C=C/C=C\C/C=C\C/C=C\CCCC(=O)O)OO | 3% | x | x | x
CCOc1ccc(-c2cc(C)[n+](CCN3CCOCC3)c(-c3ccc(OCC)cc3)c2)cc1 | -3% | x | 1.3µM* | 1.5µM*
COc1cc2c(cc1OC)-c1c(OC)c(OC)c(CO)c3c1C(C2)N(C)CC3 (configuration not stated) | 17% | x | -13% | 4%
COC(=O)COc1cc(Cl)c(Cl)cc1Cl | 7%[56.1 µM] | x | 5% | 17%
CC1(O)CCC2C3CCC4=CC(=O)CCC4=C3C=CC21C (configuration not stated) | x | x | 15µM* | 9.2µM*
COc1cc(Cl)c(C)cc1NC(=O)CCCn1c(=O)oc2ccccc21 | 1% | -1% | u | -23%
CCCCCCn1c(=O)c(C(=O)Nc2nnc(C)s2)c(O)c2ccccc21 | 1% | x | x | x
CCNC(=O)[C@H]1O[C@@H](n2cnc3c(N)ncnc32)[C@H](O)[C@@H]1O | 9% | 2% | -1% | -7%
COc1ccc(C(=O)Nc2ccc(-c3nc4ccccc4s3)cc2C)cc1Cl | 7% | -27% | -29% | u
COC(=O)C1=C(c2ccc(F)cc2OCc2ccccc2)C[C@@H]2CC[C@H]1N2C(=O)NCc1ccc(F)cc1 | 1% | -1% | u | u
Brc1ccc2[nH]cc(C=NN3CCCCCC3)c2c1 | x | -3% | 13µM* | 23µM*
O=S1(=O)N(Cc2ccccc2)CCCN1Cc1cccc(Cl)c1 | x | -2% | u | -3%
C[C@]12CC[C@H]3[C@@H](CC[C@@]45O[C@@H]4C(O)=C(C#N)C[C@]35C)[C@@H]1CC[C@@H]2O | x | x | u | -24%
SMILES | TDP1 block | ClpP mod | DT40 TDP1 no CPT | DT40 TDP1 CPT
Cc1ccc(Cl)cc1N1CCN(c2ncnc3c2nc2n3CCCC2)CC1 | 4% | 2% | 18µM* | u
CCCNC(=O)N1[C@H]2CC[C@@H]1C(C(=O)OC)=C(c1cccc(OC)c1OC)C2 | x | 1% | -8% | -21%
CCN1C[C@@]2(C)CC[C@@H](OC)[C@@]34C2C(O)[C@@]2(OCO[C@]25CC(OC)C2C[C@@]3(O)C5C2O)C14 (some centres not stated) | 6%[56.1 µM] | x | -2% | -1%
CN1C[C@H](CO)C=C2c3cccc4[nH]cc(c34)C[C@@H]21 | 7%[56.1 µM] | x | x | x
Cc1cc(OC(=O)c2ccco2)c2c3c(c(=O)oc2c1)CCCC3 | 3% | 22µM* | 10µM* | 12µM*
O=C(c1ccco1)N1CCC[C@@]2(CCN(Cc3ccncc3)C2)C1 | x | x | -13% | -8%
Cn1c(O)c(/C=C2/C=CC=N2)c(=O)[nH]c1=O | -2% | x | 16µM* | 16µM*
CCOC(=O)C1C(=O)N(C)C2(C)CC1c1cc(OC)ccc1O2 (configuration not stated) | 4% | -3% | -10% | 10%
CN1C(=O)C(=Cc2sc(=O)n(-c3ccccc3)c2N(C)C)C(=O)N(C)C1=O | -1% | 1% | u | 16µM*
CCCC1COC(Cn2cncn2)(c2ccc(Cl)cc2Cl)O1 (configuration not stated) | -1% | -3% | u | u
O=P(Oc1ccccc1)(Oc1ccccc1)N1CCN(c2ccc(F)cc2)CC1 | x | 0% | u | u
CC1(C(=O)O)CC12c1ccccc1-c1ccccc12 (configuration not stated) | x | 1% | -19% | 0%
O=C1NCN(c2ccccc2)C12CCN(C(c1cccc3ccccc13)c1nnnn1C1CCCC1)CC2 (configuration not stated) | x | -13% | 16µM* | u
CCCCC/C=C\C/C=C\C/C=C\C/C=C\CCCCOC(CO)CO | -9% | x | x | x
CC(C)NS(=O)(=O)c1ccc(OCC(=O)N2CCN(Cc3ccc4c(c3)OCO4)CC2)c(Cl)c1 | 2% | -2% | 18µM* | 16µM*
O=[N+]([O-])c1ccc(N2CCCC2)c2ncccc12 | 8% | -1% | 4% | -10%
CC[N+](=O)[O-] | 5% | x | x | x
C=C1C(=O)O[C@H]2C[C@@H](C)[C@@H]3C=CC(=O)[C@@]3(C)C[C@H]12 | 1% | -1% | 0.65µM* | 1µM*
CC(C)c1ccc(C(c2c(O)c3ccccc3oc2=O)c2c(O)c3ccccc3oc2=O)cc1 | x | -7% | u | -25%
COc1ccc(-n2c(=O)[nH]c3ccccc3c2=O)c(OC)c1 | 6% | -7% | -19% | -21%
O=C1NC(=O)N(Cc2ccccc2Cl)C(=O)/C1=C/c1cccs1 | -1% | 2% | 4.6µM* | 6.5µM*
CCOC(=O)[C@]12Cc3cc(C)ccc3[C@H]1N(Cc1ccccc1)C(=O)c1cc(OC)ccc12 | x | -24% | 21µM* | u
CCCc1nnc(NC(=O)CCC(=O)N2CCN(Cc3ccc(OC)c(F)c3)CC2)s1 | 0% | 0% | u | u
N#Cc1c(Cl)nc(Cl)c2c1CCN(Cc1ccccc1)C2 | 3% | 7% | 16µM* | u
O=C1C2CCCC1C(N1CCCCC1)CC2 (configuration not stated) | 7% | -12% | -6% | 15%
O=C(CSc1nc2ccccc2c(=O)n1-c1ccc(Cl)c(Cl)c1)Nc1ccc2c(c1)CCC2 | x | -3% | u | u
